Results filed as inconclusive are left out. The source made the active and inactive calls.
Test: qHTS for identification of novel therapeutic agents for treatment of microphthalmiaassociated transcription factor (MiT) renal cell carcinoma (RCC) (AID 1963991)
Details: CellTiter-Glo, 48 h; for z-score: stronger effect = lower value
Source text: PI: Marston Linehan Ph.D.
Urologic Oncology Branch, Center for Cancer Research (CCR)
National Cancer Institute (NCI), National Institute of Health (NIH), Bethesda, Maryland
MiT-Renal Cell Carcinoma (RCC) is characterized by genomic translocations involving microphthalmia-associated transcription factor (MiT) family members TFE3, TFEB, or MITF. MiT-RCC represents a specific subtype of sporadic RCC that is predominantly seen in young patients and can present with heterogeneous histological features making diagnosis challenging. Moreover, the disease biology of this aggressive cancer is poorly understood and there is no accepted standard of care therapy for patients with advanced disease. Tumor-derived cell lines have been established from human TFE3-RCC providing useful models for preclinical studies. TFE3-RCC tumor derived cell lines and their tissues of origin were characterized by IHC and gene expression analyses. An unbiased high-throughput drug screen was performed to identify novel therapeutic agents for treatment of MiT-RCC. Potential therapeutic candidates were validated in in vitro and in vivo preclinical studies. Mechanistic assays were conducted to confirm the on-target effects of drugs. The results of a high-throughput small molecule drug screen utilizing three TFE3-RCC tumor-derived cell lines identified five classes of agents with potential pharmacological efficacy, including inhibitors of phosphoinositide-3-kinase (PI3K) and mechanistic target of rapamycin (mTOR), and several additional agents, including the transcription inhibitor Mithramycin A. Upregulation of the cell surface marker GPNMB, a specific MiT transcriptional target, was confirmed in TFE3-RCC and evaluated as a therapeutic target using the GPNMB-targeted antibody-drug conjugate CDX-011. […] The results of the high-throughput drug screen and validation studies in TFE3-RCC tumor-derived cell lines have provided in vitro and in vivo preclinical data supporting the efficacy of the PI3K/mTOR inhibitor.
SEQUENCE No. (e.g., 1, 2, 3, etc.); […] (e.g., Cells, Incubation, Reagent, etc.); VALUE; DESCRIPTION.
1; Cells; 3 uL; white, solid-bottom Grenier assay plate.
2; Compounds; 23 nL; Kalypsis pin-tool (Wako USA).
3; Incubation; 48 hr; 37 C, 5% CO2, 95% humidity.
4; Reagent; 3 uL; CellTiter-Glo reagent (Promega).
5; Incubation; 15 min; room temperature.
6; Detection; Luminescence; ViewLux plate reader (PerkinElmer).
NOTES (numbers refer to Sequence numbers above)
1. Quantitative high-throughput screening (qHTS) of 1912 pharmacologically defined small molecule compounds was conducted on three TFE3-fusion cell lines bearing three different fusion partners (UOK109, UOK124, UOK145). Briefly, 500 cells in complete growth media were plated into white, solid-bottom, 1536-well tissue culture treated plates (Grenier Cat. 789173-F) using a Multidrop Combi cassette dispenser.
2. Twenty-three nanoliter of 1912 pharmacologically defined small molecule compounds of the NCATS Mechanism Interrogation PlatE (MIPE) version 4.0 were added to each assay plate using a Pintool Dispenser (Wako) equipped with 1536 pin head.
3. Plates were covered with stainless steel gasketed lids and incubated for 48 hours at standard cell culture conditions.
4. Viability was assessed by adding 3uL of CellTiter-Glo detection reagent (Promega).
5. Plates were covered with gasket lids and incubated for 15 minutes at room temperature.
6. Luminescence was measured on a ViewLux plate reader (PerkinElmer). Post-screen data processing used DMSO controls as 100% viability and empty wells as 0% viability and dose response curve fitting was done for all 11 concentrations for each compound.

[1] = TFE3-RCC UOK109 viability, measured here: UOK109 Z-AUC
[2] = TFE3-RCC viability, measured here: UOK124 Z-AUC
[3] = TFE3-RCC viability, measured here: UOK145 Z-AUC
Potency is the fitted concentration of half-maximal effect.

Row | SMILES | Potency (TFE3-RCC UOK109 viability, active = Z-AUC below -0.8 in all three lines) | z-score [1] | z-score [2] | z-score [3]
1 | Cc1c(CN2CCN(C(=O)C(C)C)CC2)sc2c(N3CCOCC3)nc(-c3cnc(N)nc3)nc12 | 118 nM (active) | -1.83 | -1.54 | -2.67
2 | CCOc1ccc(Cc2cc([C@@H]3O[C@H](CO)[C@@H](O)[C@H](O)[C@@H]3O)ccc2Cl)cc1 | – | 0.362 | 0.747 | 0.623
3 | NS(=O)(=O)c1cc2c(cc1Cl)NC=NS2(=O)=O | – | 0.178 | 0.944 | 0.209
4 | CCn1cc(C(=O)O)c(=O)c2cc(F)c(N3CCNC(C)C3)c(F)c21 (stereo not given) | – | 0.479 | 0.345 | 0.675
5 | Cc1cnc(NC(=O)C2=C(O)c3ccccc3S(=O)(=O)N2C)s1 | – | 0.549 | 0.223 | 0.231
6 | O=C(O)COCCN1CCN(C(c2ccccc2)c2ccc(Cl)cc2)CC1 (stereo not given) | – | 0.871 | 0.439 | 0.674
7 | O=NN(CCCl)C(=O)NCCCl | – | -0.0741 | 1.48 | -0.0256
8 | Cc1n[nH]c(C)c1Cc1sc2c(c1C(=O)N1C[C@H](O)CO1)c(=O)n(C)c(=O)n2CC(C)C | – | 0.549 | 0.656 | 0.704
9 | O=c1[nH]cnc2[nH]ncc12 | – | 0.431 | 0.33 | 0.0964
10 | COc1nc(-c2ccc3c(c2)OCO3)n(-c2ccc(NC(=O)CSc3ccccc3)cc2)n1 | – | 0.687 | 0.0138 | 0.717
11 | CCN(CC)CCCC(C)Nc1nc(C)cc(Nc2ccc3nc(C)cc(N)c3c2)n1 (stereo not given) | – | 0.273 | 0.864 | 0.237
12 | Nc1cccc(S(=O)(=O)N2CCCN(S(=O)(=O)c3ccc4c(c3)OCCO4)CC2)c1 | – | 0.453 | 0.564 | 0.252
13 | CCc1ccc(CCOc2ccc(CC3SC(=O)NC3=O)cc2)nc1 (stereo not given) | – | 1.53 | 0.584 | 0.551
